Among all 54,000 sequences or so, about 4,600 (8.5%) were called active. Cut-off read from the data, not from the text of the source: active = GI50 up to about 1.1 µM and inactive = higher. Only a selection was taken, and actives are over-represented in it overall. Measured potencies and affinities stand elsewhere.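 Cultured in 96-well plates, cells were exposed to test compound for 48 hours across five concentrations. Here, GI50 denotes the concentration required for 50% inhibition of growth.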

In the test the test system is LOX IMVI. Kind of test: NCI tumour cell line growth inhibition, 48 h.
On to CISPLATIN, CHEMBL11359, for which the GI50 was determined as 1.41 µM. For the substance “[Bis(aminomethyl)dimethylsilane]tetrachloroplatinum(IV), CHEMBL2146190”, the GI50 stood at 7.48 µM. The same measure for “cis-Bis[[(trimethylsilyl)methyl]amino]tetrachloroplatinum(IV), CHEMBL2146191”: 5.48 µM; for “[Bis(aminomethyl)ethylmethylsilane]tetrachloroplatinum(IV), CHEMBL2146192”: 7.41 µM; for “[Bis(aminomethyl)tetramethylenesilane]tetrachloropaltinum(IV), CHEMBL2146189”: 3.26 µM.

As for “[Bis(aminomethyl)pentamethylenesilane]tetrachloropaltinum(IV), CHEMBL2146204”, the GI50 came to 0.74 µM. “[Bis(aminomethyl)tetramethylenesilane]dichloropaltinum(II), CHEMBL2146205” returned a GI50 of 22.3 µM.

Consider “[Bis(aminomethyl)pentamethylenesilane]dichloropaltinum(II), CHEMBL2146202”, for which the GI50 is 0.889 µM.

“[Bis(aminomethyl)dimethylsilane]dichloroplatinum (II), CHEMBL2146201” yielded a GI50 of 38.6 µM. In turn, “mu-(1,7-nanodiamine-N,N')bis-(cis-aminedichloroplatimum (II)), CHEMBL2146215” returned a GI50 of 12.6 µM.

For the origin of these results see ChEMBL document CHEMBL1201862, “PubChem BioAssay data set” (2004).
